# According to the supplement of paper PMC6555819:
# Key:
# Experiment in all cases: PBM binding z-score (relative to random genomic background probes); higher = stronger binding; sequences stand for … in GC…GCGATTGACAGCGTAGAATGAAGG
# [1] = tested on: FXR:RXRa (NR concentration 270 nM, RXRa partner concentration 90 nM)
# Outline: (§1)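 For binding z-scores, the reference was random background probes on custom Agilent 4×180K protein-binding microarrays. These arrays were incubated 1 h with ligand-free nuclear receptor dimers in PBS pH 7.4, 2% milk, 0.02% Triton X-100, 1 mM DTT, 0.2 mg/mL BSA and 0.4 mg/ml salmon testes DNA. Fluorescence was scanned after antibody detection of each partner (one per run) and regression-normalized.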
# [2] = tested on: LXRa:RXRa (NR concentration 270 nM, RXRa partner concentration 90 nM)
# Outline: as §1
# [3] = tested on: LXRa homodimer (NR concentration 270 nM)
# Outline: as §1
# [4] = tested on: LXRb:RXRa (NR concentration 270 nM, RXRa partner concentration 90 nM)
# Outline: as §1
# [5] = tested on: LXRb homodimer (NR concentration 270 nM)
# Outline: as §1
# [6] = tested on: PPARa:RXRa (NR concentration 270 nM, RXRa partner concentration 90 nM)
# Outline: as §1
# [7] = tested on: PPARg:RXRa (NR concentration 180 nM, RXRa partner concentration 90 nM)
# Outline: as §1
# [8] = tested on: PPARg:RXRa 270nM:90nM, anti-RXR (NR concentration 270 nM, RXRa partner concentration 90 nM)
# Outline: as §1
# [9] = tested on: PPARg:RXRa 30nM:10nM, anti-RXR (NR concentration 30 nM, RXRa partner concentration 10 nM)
# Outline: as §1
# [10] = tested on: PPARg:RXRa 90nM:30nM, anti-RXR (NR concentration 90 nM, RXRa partner concentration 30 nM)
# Outline: as §1
Sequence,PBM binding z-score [1],PBM binding z-score [2],PBM binding z-score [3],PBM binding z-score [4],PBM binding z-score [5],PBM binding z-score [6],PBM binding z-score [7],PBM binding z-score [8],PBM binding z-score [9],PBM binding z-score [10]
CAGCCTAGGTCAGGGCCATTATAGGAGGAACGTT,1.65,1.08,-0.000598,0.902,-0.851,2.17,1.2,1.24,-0.158,0.533
CGAACGAGGGCATGAGTTGGTAGCAAATGCCGAT,0.159,0.0461,-0.707,-0.2,-1.32,1.06,0.849,0.827,0.00769,0.471
CCTAGTGGGTCAAGGTCACACACGCTATAGGTAC,5.66,4.37,1.16,3.95,0.411,5.54,8.69,7.42,5.3,6.95
ATGTGTAGGTTATCGGGTCATTCAGTTTGCGCAT,3.54,3.13,1.9,3.3,1.26,4.08,4.09,4.29,1.54,3.43
GCTATTAGTTGAAAGGGCAACCGCATGATTCTCG,0.581,0.701,0.377,0.909,-0.00487,2.31,2.89,4.29,2.56,4.39
CGTGCAAGGTCAGCAGGTCAGTGAAAGCGACGTG,6.34,4.37,0.442,3.25,-0.32,5.48,4.89,4.92,1.7,3.51
CAAACTAGGTCAAGAGTTCAAAGTCCGCTTCCCG,5.67,5.69,6.24,4.15,1.05,6.1,9.08,7.81,6.8,8.19
ATGCCAAGGTGATCGTGAGGTCGTTGATACTAAC,1.44,0.89,0.206,0.945,-0.844,1.55,0.467,0.399,-0.303,0.00157
CCGACTGGGCCAAGGTTACCATAACGCACAGCCA,0.00014,0.358,-0.181,0.279,-1.2,1.01,1.97,2.37,0.199,1.39
CCGACTGGGGCATAAGGTTACCCTAAGCCAGCCC,0.368,0.99,-0.135,0.439,-1.18,1.6,1.95,3.02,0.838,2.09
TCTATTAGTTGATTAGGGCAACCGGAACAGCGGA,0.61,0.628,0.183,0.539,0.503,0.953,0.188,1.84,3.7,2.79
TGTCAAAGTTCAAAGGTAACGGAAGTATCCACAC,7.08,6.74,4.4,4.82,1.8,6.04,8.79,7.85,5.15,7.21
